# Experimental data: paper PMC9911399, “Two distinct binding modes provide the RNA-binding protein RbFox with extraordinary sequence specificity”
# Changes are numbered by the printed parent chain; changes in the protein carry UniProt numbers. The full ranking holds about 16,000 sequences; the median of “ka relative to ugcaugu” is about 0.096, and the highest 2% start at about 0.35. The entries come from a sample that favours the highest values as a whole.
# T1: RBFOX1 RRM RbFoxmut (Fox-RRM*) (Homo sapiens, UniProt Q9NWB1 109-208, R118D;E147R;N151S;E152T)
# T1 sequence: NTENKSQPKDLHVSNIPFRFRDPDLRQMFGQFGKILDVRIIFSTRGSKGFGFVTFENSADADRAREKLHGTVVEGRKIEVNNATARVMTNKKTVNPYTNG
# B1: ACGCACA (DNA:RNA)
# RNA: GGGAGACCGGAAUUCAGAUUGUCCACGCACAUUAAAUCCCGUCGUAGCCACCA
# DNA 1: CAATCTGAATTCCGGTCTCCC
# DNA 2: TGGTGGCTACGACGGGATT
# B2: GCCGUUU (DNA:RNA)
# RNA: B1 RNA with A25G, G27C, C28G, A29U, C30U, A31U
# DNA 1: CAATCTGAATTCCGGTCTCCC
# DNA 2: TGGTGGCTACGACGGGATT
# B3: UCGUGAC (DNA:RNA)
# RNA: B1 RNA with A25U, C28U, A29G, C30A, A31C
# DNA 1: CAATCTGAATTCCGGTCTCCC
# DNA 2: TGGTGGCTACGACGGGATT
# B4: UCACAUA (DNA:RNA)
# RNA: B1 RNA with A25U, G27A, C30U
# DNA 1: CAATCTGAATTCCGGTCTCCC
# DNA 2: TGGTGGCTACGACGGGATT
# B5: GUAUGCA (DNA:RNA)
# RNA: B1 RNA with A25G, C26U, G27A, C28U, A29G
# DNA 1: CAATCTGAATTCCGGTCTCCC
# DNA 2: TGGTGGCTACGACGGGATT
# B6: GGAUGCA (DNA:RNA)
# RNA: B1 RNA with A25G, C26G, G27A, C28U, A29G
# DNA 1: CAATCTGAATTCCGGTCTCCC
# DNA 2: TGGTGGCTACGACGGGATT
# B7: AUAUGCA (DNA:RNA)
# RNA: B1 RNA with C26U, G27A, C28U, A29G
# DNA 1: CAATCTGAATTCCGGTCTCCC
# DNA 2: TGGTGGCTACGACGGGATT
# B8: UCCCGUA (DNA:RNA)
# RNA: B1 RNA with A25U, G27C, A29G, C30U
# DNA 1: CAATCTGAATTCCGGTCTCCC
# DNA 2: TGGTGGCTACGACGGGATT
# B9: CUGAAUC (DNA:RNA)
# RNA: B1 RNA with A25C, C26U, C28A, C30U, A31C
# DNA 1: CAATCTGAATTCCGGTCTCCC
# DNA 2: TGGTGGCTACGACGGGATT
# B10: UGAUUGU (DNA:RNA)
# RNA: GGGAGACCGGAAUUCAGAUUGUCCUGAUUGUUUAAAUCCCGUCGUAGCCACCA
# DNA 1: CAATCTGAATTCCGGTCTCCC
# DNA 2: TGGTGGCTACGACGGGATT
# B11: CUGAAUG (DNA:RNA)
# RNA: B1 RNA with A25C, C26U, C28A, C30U, A31G
# DNA 1: CAATCTGAATTCCGGTCTCCC
# DNA 2: TGGTGGCTACGACGGGATT
# B12: CCCUGAA (DNA:RNA)
# RNA: B1 RNA with A25C, G27C, C28U, A29G, C30A
# DNA 1: CAATCTGAATTCCGGTCTCCC
# DNA 2: TGGTGGCTACGACGGGATT
# B13: UGAAUGU (DNA:RNA)
# RNA: B10 RNA with U28A
# DNA 1: CAATCTGAATTCCGGTCTCCC
# DNA 2: TGGTGGCTACGACGGGATT
# B14: UGAAAUG (DNA:RNA)
# RNA: B10 RNA with U28A, U29A, G30U, U31G
# DNA 1: CAATCTGAATTCCGGTCTCCC
# DNA 2: TGGTGGCTACGACGGGATT
# B15: CGGUUCC (DNA:RNA)
# RNA: B10 RNA with U25C, A27G, G30C, U31C
# DNA 1: CAATCTGAATTCCGGTCTCCC
# DNA 2: TGGTGGCTACGACGGGATT
# B16: UUUCGAG (DNA:RNA)
# RNA: B1 RNA with A25U, C26U, G27U, A29G, C30A, A31G
# DNA 1: CAATCTGAATTCCGGTCTCCC
# DNA 2: TGGTGGCTACGACGGGATT
# B17: AUUAUUA (DNA:RNA)
# RNA: B1 RNA with C26U, G27U, C28A, A29U, C30U
# DNA 1: CAATCTGAATTCCGGTCTCCC
# DNA 2: TGGTGGCTACGACGGGATT
# B18: UUUUUAA (DNA:RNA)
# RNA: B10 RNA with G26U, A27U, G30A, U31A
# DNA 1: CAATCTGAATTCCGGTCTCCC
# DNA 2: TGGTGGCTACGACGGGATT
# B19: ACUUAAG (DNA:RNA)
# RNA: B1 RNA with G27U, C28U, C30A, A31G
# DNA 1: CAATCTGAATTCCGGTCTCCC
# DNA 2: TGGTGGCTACGACGGGATT
# B20: CCAGAGG (DNA:RNA)
# RNA: B1 RNA with A25C, G27A, C28G, C30G, A31G
# DNA 1: CAATCTGAATTCCGGTCTCCC
# DNA 2: TGGTGGCTACGACGGGATT
# Target: T1, RBFOX1 RRM RbFoxmut (Fox-RRM*)
# Test: EMSA; HiTS-Eq, 1 nM pool, 10 min; buffer printed only for the single-RNA assays: 10 mM Tris pH 7.5, 150 mM NaCl, 3.4 mM EDTA, 0.001% NP-40, 30 C
# Conditions: tags: His6 N-terminal (pET28a); label: 5' 32P
# Summary of the method: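 Purified RbFox RRM, wild type or mutant, was incubated for 10 min in 50 µL with 1 nM of a 5′-radiolabelled RNA pool carrying 7 randomized nucleotides, whose flanks were annealed to DNA oligonucleotides, over a series of increasing protein concentrations. Unbound RNA was resolved on 8% native PAGE, cut out, reverse-transcribed, barcoded by PCR and sequenced on an Illumina HiSeq 2500. Relative association constants were derived from changes in read counts for each RNA species versus the control reaction and normalised to the cognate motif.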
row,Binder,binding signal
1,B1,0.105 KA relative to UGCAUGU
2,B2,0.0818 KA relative to UGCAUGU
3,B3,0.0717 KA relative to UGCAUGU
4,B4,0.112 KA relative to UGCAUGU
5,B5,0.574 KA relative to UGCAUGU
6,B6,0.24 KA relative to UGCAUGU
7,B7,0.208 KA relative to UGCAUGU
8,B8,0.12 KA relative to UGCAUGU
9,B9,0.315 KA relative to UGCAUGU
10,B10,0.308 KA relative to UGCAUGU
11,B11,0.915 KA relative to UGCAUGU
12,B12,0.0778 KA relative to UGCAUGU
13,B13,0.75 KA relative to UGCAUGU
14,B14,0.158 KA relative to UGCAUGU
15,B15,0.104 KA relative to UGCAUGU
16,B16,0.107 KA relative to UGCAUGU
17,B17,0.154 KA relative to UGCAUGU
18,B18,0.1 KA relative to UGCAUGU
19,B19,0.174 KA relative to UGCAUGU
20,B20,0.0884 KA relative to UGCAUGU
